The source of these data is ChEMBL document CHEMBL1157539, “Thousands of chemical starting points for antimalarial lead identification” (Nature, 2010).

The structures appear in SMILES notation.

The subject of this test is HepG2. As to the kind of experiment: GSK_TCMDC: Percent inhibition of human HepG2 cell line. Test compounds present at 10uM. In kind it is functional.
For `Cl.Cn1ncc2c3c(CCN4CCC(NCc5ccc6c(c5)NC(=O)CO6)CC4)c(Cl)cnc3ccc21`, the Inhibition – broadly, the share of the control response that was lost under treatment – is listed as 18%.
In turn, `Nc1ncc(-c2ccsc2)cc1-c1nc2ccccc2[nH]1` came in with an Inhibition of 33%.
`O=C(NCc1ccc(F)cc1)Nc1ccc(-c2cccc(-c3nc4cc(F)ccc4[nH]3)c2)cc1` had an Inhibition of 31%.
The value for `Cc1ccc2[nH]c(C3CCCNC3)c(-c3ccncc3)c2c1` (configuration not stated) was 10%; that for `O=C(/C=C/c1ccc(Cl)c(Cl)c1)NCCCCCN1CCC(n2c(=O)[nH]c3ccccc32)CC1` was 38%.
The figure for `Br.CCCc1cccc(OC)c1OCCCON1C(N)=NC(N)=NC1(C)C` is 65%.
The value for `Cc1cccc2sc(N(CCCn3ccnc3)C(=O)C=Cc3cccs3)nc12.Cl` was 0%; that for `CN(C)CCCN(C)c1cccc2c1nc(-c1cccnc1)n2CCNCc1ccccc1.O=C(O)C(F)(F)F` was 4%.
`Nc1nc(N)c2c(Oc3cccc4ccccc34)cccc2n1`: the Inhibition worked out at 42%.
In the case of `CN1CCC(c2nc(N)no2)C1.O=C(O)C(=O)O` (configuration not stated), the Inhibition is recorded as 15%.
The figure for `COc1ccc2nccc([C@@H](O)CN3CCC(NCc4nc5c(OCc6ccccc6)cccc5[nH]4)CC3)c2c1.O=C(O)C(=O)O` is 6%; for `CCN1CCN(C(=O)NC(C(=O)N(C)Cc2ccc(-c3ccc(C(F)(F)F)cc3)cc2)c2cccs2)C(=O)C1=O` (configuration not stated) it is 0%; for `COc1cc(C(=O)NC2CC(C)(C)N(C)C(C)(C)C2)ccc1-c1cc2cc(Cl)c(Cl)cc2[nH]1` it is 65%.
In turn, `O=C(C=Cc1ccc(Cl)c(Cl)c1)NCCCCCN1CCC(CCNC(=O)c2cccc3ccccc23)CC1` gave an Inhibition of 17%.
On to `CCOc1cc(C(=O)NCCCN2CCCCC2C)ccc1-c1nc2cc(Cl)ccc2[nH]1` (configuration not stated), for which the Inhibition turned out to be 2%.
As for `Oc1ccccc1CN(CCCN(Cc1ccccn1)Cc1ccccc1O)Cc1ccccn1`, the Inhibition is given as 64%.
`COc1ccc2nccc([C@@H](O)CN3CCC(NCc4ccc5nnsc5c4)CC3)c2c1.O=C(O)C(=O)O` yielded an Inhibition of 16%.
As for `CCCCCC(C)NC[C@@H](O)[C@H](Cc1ccccc1)NC(=O)c1cc(NCC)cc(N2CCCCS2(=O)=O)c1.Cl` (some centres not stated), the Inhibition was 3%.
`CN1CCN(S(=O)(=O)c2cccc(Nc3nccc(N(C)c4ccc5c(c4)nc(NC(=O)c4cccs4)n5C)n3)c2)CC1` yielded an Inhibition of 25%.
`O=C(C=Cc1cn(-c2ccccc2)nc1-c1ccccc1)N1CCN(c2ccncc2)CC1` came in with an Inhibition of 11%.
The value for `CCN1CCC(N(CCCCCCc2ccc(C(F)(F)F)cc2)C(=O)Cn2c(CCc3cccc(F)c3F)cc(=O)c3ccccc32)CC1.O=C(O)C(O)C(O)C(=O)O` was 32%.
Turning to `CCCCNc1cc(C)nc(NCc2ccccc2)n1`, the Inhibition worked out at 23%.
The molecule `O=C(NC1CCCCC1)N(Cc1cccc(-c2ccc(CNCc3ccc4c(c3)OCO4)cc2)c1)C1CCN(Cc2ccccc2)CC1.O=C(O)C(F)(F)F` had an Inhibition of 13%.
On to `O=c1ccc(CNc2nc(NCCc3ccccc3)nc3ccc(Cl)cc23)c[nH]1`, for which the Inhibition amounted to 9%.
Consider `CN(C)CCCOc1ccc(CNCc2cccc(Oc3ccc(Cl)cc3)c2)cc1.O=C(O)C(F)(F)F`, for which the Inhibition was 52%.
As for `O=C(O)C(F)(F)F.OC1CCCN(Cc2cccc(-c3ccc(-c4nc5ccccc5[nH]4)cc3)c2)C1` (configuration not stated), the Inhibition is reported as 25%.
The figure for `COc1ccc(CCNC(=O)c2cc(C)ccc2O)cc1-c1ccc(C(C)(C)C)cc1` is 1%.
